Source: PubChem BioAssay
Rows were chosen to be rich in hits. Some 18% of all compounds tested hit in one or more screens of this group.
TDP1 inh – inhibitors of human tyrosyl-DNA phosphodiesterase TDP1; recombinant TDP1, AlphaScreen DNA substrate cleavage; Potency, µM (top dose mostly 130 µM), usual class: inhibitors; actives 0.28% (n = 350,000); AID 485290; further: nearly all actives have a fitted effect of over 40% in size
Target sequence (Q9NUW8 whole entry, looked up): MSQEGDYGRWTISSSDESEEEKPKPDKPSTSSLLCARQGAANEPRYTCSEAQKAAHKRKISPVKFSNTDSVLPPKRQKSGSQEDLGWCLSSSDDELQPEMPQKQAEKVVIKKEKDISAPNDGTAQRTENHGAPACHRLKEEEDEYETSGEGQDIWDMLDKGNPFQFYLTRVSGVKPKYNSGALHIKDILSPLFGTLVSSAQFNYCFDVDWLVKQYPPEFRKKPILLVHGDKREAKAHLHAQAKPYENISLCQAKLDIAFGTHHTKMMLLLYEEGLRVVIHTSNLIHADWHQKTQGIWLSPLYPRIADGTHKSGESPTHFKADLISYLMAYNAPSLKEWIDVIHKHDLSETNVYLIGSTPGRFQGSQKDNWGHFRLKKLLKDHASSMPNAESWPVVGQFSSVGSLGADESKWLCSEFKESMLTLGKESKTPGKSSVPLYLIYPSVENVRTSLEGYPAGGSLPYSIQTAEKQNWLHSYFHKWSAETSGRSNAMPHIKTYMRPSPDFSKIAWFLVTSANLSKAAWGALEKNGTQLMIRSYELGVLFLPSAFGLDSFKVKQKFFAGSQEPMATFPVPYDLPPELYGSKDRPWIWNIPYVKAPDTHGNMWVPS
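Here, a 5' biotin and 3' phosphotyrosine-FITC DNA oligonucleotide reports Tdp1 activity: intact substrate bridges AlphaScreen beads, while cleavage leaves a 3' phosphate and drops signal. All incubations at room temperature.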
TDP1 cell noCPT – qHTS for Inhibitors of human tyrosyl-DNA phosphodiesterase 1 (TDP1): qHTS in cells in absence of CPT; DT40 Tdp1-/- hTDP1 cells, no CPT, ATP luminescence, 48 h; Potency, µM (doses to about 46.2 µM), hits mostly inhibitors; actives 15% (n = 420,000); AID 686978, 2013; further: nearly all actives have a fitted effect of over 55% in size
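Camptothecin absent (DMSO only). Human TDP1-complemented DT40 knockout cells, 400 cells/well, 37 °C for minimum 48 hr; ATP measured via CellTiter-Glo, 30 min dark incubation, luminescence.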
IL1B secr inh – inflammasome signaling inhibition, IL-1 beta readout. THP-1 LPS/ATP IL-1B secretion, AlphaLISA, 16 h; stronger effect = lower value. activity change, % at 57.5 µM. actives 4.7% (n = 360,000). AID 743279; in the data active means activity change below about -50%; inconclusive means mostly about -30% to -49%
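THP-1 cells pretreated 1 hr with compounds (up to 57.5 uM final), then stimulated with LPS (250 ng/mL final) plus ATP (1.25 mM final); secreted IL-1B measured by AlphaLISA after 16 hr, decreased signal indicating inhibition.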
TGFb SMAD3 inh – TGF-b pathway inhibition; HepG2 CAGA-GFP TGF-b/SMAD3 reporter, GFP fluorescence, 18 h; TGF-beta stimulated, 500 pg/mL final; Potency, µM (series often up to 46.1 µM), actives largely listed as inhibitors; actives 1.2% (n = 410,000); AID 588855; further: nearly all actives have a fitted effect of over 65% in size
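Inhibition was scored as loss of TGF-beta-induced (500 pg/mL final, 18 hours, 37 degrees C) GFP in HEPG2 cells carrying a CAGA-GFP reporter, in DMEM with 1% FBS. Well GFP was summed per cell; Activity was normalised to unstimulated and stimulated DMSO wells, then concentration-response fitting.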
TDP1 cell CPT – DT40-hTDP1 cell growth loss with CPT; chicken DT40 Tdp1-/-;hTDP1 cells + 20 nM CPT, ATP luminescence, 48 h; Potency, µM (highest dose often 46.2 µM), most hits filed as inhibitors; actives 12% (n = 420,000); AID 686979; further: nearly all actives have a fitted effect of over 55% in size
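Chicken DT40 Tdp1-/- cells complemented with human TDP1, 400 cells/well, exposed to compounds plus 20 nM camptothecin for at least 48 h at 37 C; viability read as ATP content by CellTiter-Glo luminescence.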
HepG2 tox – HepG2 cytotoxicity, counter-screen for TGF-b inhibitors. HepG2 CAGA-GFP viability, ATP luminescence, 18 h. actives 0.76% (n = 410,000). AID 588856. Potency, µM (doses to about 46.1 µM), hits mostly cytotoxic
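HepG2 CAGA-GFP cells (1000/well, DMEM with 1% FBS) received compound, then TGF-beta at 500 pg/mL final, and were incubated 18 hours at 37 degrees C. Viability was read by CellTiter-Glo luminescence. Media-only wells were set as complete cell-killing and DMSO as no toxicity.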
A number is an active result; i = inactive; ? = inconclusive; nt = no result given; ! = repeats disagree; [ ] = remark or other dose. Unless noted, the call rests on the fitted dose curve; in most records, active means well fitted curve in the direction sought with a large enough effect; inconclusive means small, poorly fitted or top-dose-only effect, or another doubt; inactive means no such curve, though single readings can be large; an effect the other way counts as inactive or inconclusive.

SMILES	TDP1 inh	TDP1 cell noCPT	IL1B secr inh	TGFb SMAD3 inh	TDP1 cell CPT	HepG2 tox
COC(=O)c1sccc1NC(=O)CN(C)NS(=O)(=O)c1ccc(Cl)cc1	i	18µM	i	i	?	i
O=Cc1ccccc1OCc1ccc2c(c1)OCO2	nt	2.9µM	i	i	5.2µM	i
N#CC1=C(N)Oc2cc(N)ccc2C1c1cc(Br)cs1 (configuration not stated)	nt	?	-66	i	?	i
COc1cccc(NC(=O)c2cc(-c3ccccn3)nc3ccccc23)c1	i	?	i	?	?	i
COc1ccc(N2CCN(C(=O)c3ccc4c(=O)n5c(nc4c3)CCCCC5)CC2)cc1	nt	?	i	i	i	i
Cc1nc2sc(C(c3cccs3)N3CCN(Cc4ccccc4)CC3)c(O)n2n1 (configuration not stated)	nt	i	i	i	23µM	i
CC(C)(C)N=Cc1c(O)ccc2oc3c(c12)CCCC3	nt	i	i	i	i	i
COCCn1c(C)c(C)c(S(=O)(=O)c2ccccc2)c1N	nt	i	i	i	i	i
COc1cccc(Cn2c(=O)cnc3cnc(N4CCOCC4)nc32)c1	nt	?	nt	nt	i	nt
Cc1ccccc1N(C)C1=N[S+](=O)([O-])c2ccccc21	i	nt	nt	nt	nt	nt
CN(CCC#N)C(=O)COC(=O)c1nn(-c2ccccc2)c(=O)c2ccccc12	i	i	i	i	i	i
COc1cccc(CN2c3ccccc3-c3nc(SCC(=O)Nc4cccc(C)c4)ncc3S2(=O)=O)c1	i	?	nt	?	?	i
COc1ccc(C2c3c(nc(C)[nH]c3=O)Oc3ccc4ccccc4c32)cc1OC (configuration not stated)	i	nt	nt	nt	nt	nt
CCOc1ccc(C2NC(=O)c3ccccc3O2)cc1OC (configuration not stated)	nt	i	i	i	i	i
COc1ccc(-c2cc(C#N)nc(NN)n2)cc1	i	?	?	?	i	i
CC(/C=C/c1ccccc1)=N\NC(=O)c1ccc(Br)cc1	i	?	i	i	?	i
NC(=O)CN1CCN(Cc2ccc3c(c2)OCO3)CC1	nt	i	i	i	i	i
NS(=O)(=O)c1cccc(NC(=O)c2cccs2)c1	nt	?	i	i	20.6µM	i
CCN(CC)c1cc(C)c2cc(NC(=O)c3cccc(F)c3)ccc2n1	i	23.1µM	nt	i	?	i
CC1(C)CC(=O)C=C(c2cccc(OC(=O)c3ccc(Br)cc3)c2)C1=O	nt	i	i	i	i	i
COc1ccc(CCNc2nc(SCc3ccccc3F)nc3ccccc23)cc1OC	i	3.7µM	nt	i	3.7µM	i
COc1cccc(CNC(=O)C2CCN(Cc3cc4ccccc4n3Cc3ccccc3)CC2)c1OC	i	?	nt	i	?	i
COc1ccc(OC)c(/C=C/C(=O)c2ccc3c(c2)OCCO3)c1	nt	?	-101.1	?	?	i
COc1ccc(C(=O)NCCn2cc(SCC(=O)Nc3nnc(C)s3)c3ccccc32)cc1	nt	?	i	i	?	i
CCCN1CCC(=O)N(CCC#N)CC1	nt	i	nt	i	i	i
SMILES	TDP1 inh	TDP1 cell noCPT	IL1B secr inh	TGFb SMAD3 inh	TDP1 cell CPT	HepG2 tox
O=C(O)/C(=C\c1ccccc1)c1ccc2ccccc2c1	nt	i	i	i	i	i
CSc1ccc(S(=O)(=O)N2CCC(C(=O)Nc3ccccc3C(F)(F)F)CC2)cc1	i	i	i	i	i	i
CCOC(=O)C1(Cc2cccc(OC)c2)CCN(Cc2ccc(OC)c(OC)c2)CC1	i	20.6µM	i	i	?	i
O=C(c1ccccc1)C(CCc1ccccn1)CCc1ccccn1	nt	16µM	i	i	?	i
O=C(CNc1n[nH]c(=O)[nH]c1=O)N/N=C/c1cccnc1	i	i	i	i	i	i
O=C(NCc1ccccc1F)c1cccc(NC(=O)N2CCSc3ncccc32)c1	i	?	nt	i	23µM	i
O=c1c2ccccc2nc(/C=C/c2cc(Br)ccc2O)n1CCCO	nt	16µM	-101	?	?	i
COc1cccc(C(C(=O)NCc2ccccc2)N2CCN(c3cccc(C)c3C)CC2)c1OC (configuration not stated)	nt	18.4µM	?	nt	18.4µM	nt
Cc1cc2c(n1-c1ccc(C(=O)NCc3ccccc3Cl)cc1)CCCC2	i	18µM	nt	i	23µM	i
C/C(=N\NC(=O)c1ccc(NS(=O)(=O)c2cccs2)cc1)c1ccc(Cl)cc1	i	23µM	i	i	?	i
CC(=O)n1cc([C@H]2C=C(C(=O)Nc3ccccc3)O[C@@H](OCc3ccc(CO)cc3)C2)c2ccccc21	i	9.2µM	i	?	8.2µM	i
Cc1ccccc1NC(=O)Cn1c(=O)oc2ccccc21	i	2.1µM	i	i	3.7µM	i
CCC(C)C(NC(=O)OC(C)(C)C)C(=O)NC(C(=O)N1CCCC1C(N)=O)C(C)CC (configuration not stated)	i	?	i	?	i	i
OC(COC(c1ccc(F)cc1)c1ccc(F)cc1)CN1CCc2ccccc2C1 (configuration not stated)	i	?	-72	?	?	i
O=C(CN1CCN(C(=O)c2ccc(OCc3cn4ccccc4n3)cc2)CC1)Nc1cccc(F)c1	i	14.6µM	i	i	23.1µM	i
CCCCC1=CC2=C(OC(C)=O)C(=O)C(C)(OC(=O)c3ccco3)C(=O)C2=CO1 (configuration not stated)	i	nt	nt	nt	nt	nt
CCN(CC)CC(=O)c1c[nH]c2ccc(C)cc12	i	23µM	i	i	21µM	i
Cc1ccc(C)c(NC(=O)C2CCCN(S(=O)(=O)c3ccc4[nH]c(=O)ccc4c3)C2)c1 (configuration not stated)	i	?	i	?	?	i
O=C1CN(C(=O)COC(=O)CCS(=O)(=O)c2ccccc2Cl)c2ccccc2N1	nt	?	i	?	18.4µM	i
Cc1cc(=O)c2c(O)cc(O)c(C)c2o1	i	21µM	nt	nt	?	nt
COc1cc(OC)c(S(=O)(=O)NCc2cccnc2)cc1NC(C)=O	i	i	i	i	i	i
